Data as given in the supplement of paper PMC10849652.
About 8,800 targets were measured; listed, in parts, are those with a hit and a random draw of the rest. About 0.5% of all pairs of compound and target were hits.

Legend:
Experiment in all cases: log2 fold change, soluble protein after heating vs DMSO (PISA); higher = thermal stabilisation; K562 lysate, 10 uM; active = over 0.2 and 3.5 SD of the protein, either way, in both replicates (recomputed)
alvocidib = compound: CN1CC[C@H](c2c(O)cc(O)c3c(=O)cc(-c4ccccc4Cl)oc23)[C@H](O)C1 [alvocidib]
In short: (§1)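 Quantification was by TMTpro 16plex LC-MS/MS with equalised channel sums, applied to the supernatant after 21,000xg for 90 min. Samples were crude K562 extract at 1 mg/mL protein in PBS pH 7.4 with 1 mM MgCl2, treated with 10 μM compound for 30 min, heated for 3 min across 48°C-58°C, pooled and brought to 0.5% NP-40 at 4°C. Values are log-two fold changes in thermal stability relative to solvent controls, from duplicates.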

Tubastatin A = compound: CN1CCc2c(c3ccccc3n2Cc2ccc(C(=O)NO)cc2)C1 [Tubastatin A]
In short: as §1

[1] = compound: CNC(=O)C1=CC=CC=C1NC2=NC(=NC=C2Cl)NC3=C(C=C(C=C3)N4CCOCC4)OC
In short: as §1

defactinib = compound: CNC(=O)c1ccc(Nc2ncc(C(F)(F)F)c(NCc3nccnc3N(C)S(C)(=O)=O)n2)cc1 [defactinib]
In short: as §1

[2] = compound: CNc1nc(-c2ccc3c(N)n[nH]c3c2)cc(N2C[C@@H](C(=O)NC3CCCCC3)CC[C@H]2C)n1
In short: as §1

encorafenib = compound: COC(=O)N[C@@H](C)CNc1nccc(-c2cn(C(C)C)nc2-c2cc(Cl)cc(NS(C)(=O)=O)c2F)n1 [encorafenib]
In short: as §1

[3] = compound: COC(=O)[C@H](CCSC)NC(=O)C1=C(C=C(C=C1)NC[C@H](CS)N)C2=CC=CC=C2
In short: as §1

alisertib = compound: COc1cc(Nc2ncc3c(n2)-c2ccc(Cl)cc2C(c2c(F)cccc2OC)=NC3)ccc1C(=O)O [alisertib]
In short: as §1

[4] = compound: COc1cc2nc(-c3cc(F)ccc3O)nc(N[C@@H]3CNC[C@H]3C(C)(C)O)c2cc1OC
In short: as §1

gefitinib = compound: COc1cc2ncnc(Nc3ccc(F)c(Cl)c3)c2cc1OCCCN1CCOCC1 [gefitinib]
In short: as §1

lapatinib = compound: CS(=O)(=O)CCNCc1ccc(-c2ccc3ncnc(Nc4ccc(OCc5cccc(F)c5)c(Cl)c4)c3c2)o1 [lapatinib]
In short: as §1

pictilisib = compound: CS(=O)(=O)N1CCN(Cc2cc3nc(-c4cccc5[nH]ncc45)nc(N4CCOCC4)c3s2)CC1 [pictilisib]
In short: as §1

crizotinib = compound: C[C@@H](Oc1cc(-c2cnn(C3CCNCC3)c2)cnc1N)c1c(Cl)ccc(F)c1Cl [crizotinib]
In short: as §1

[5] = compound: C[C@H](C1=CC=C(C=C1)C(=O)NC2=C3C=CNC3=NC=C2)N
In short: as §1

duvelisib = compound: C[C@H](Nc1ncnc2nc[nH]c12)c1cc2cccc(Cl)c2c(=O)n1-c1ccccc1 [duvelisib]
In short: as §1

gandotinib = compound: Cc1cc(Nc2cc(CN3CCOCC3)c3nc(C)c(Cc4ccc(Cl)cc4F)n3n2)n[nH]1 [gandotinib]
In short: as §1

tozasertib = compound: Cc1cc(Nc2cc(N3CCN(C)CC3)nc(Sc3ccc(NC(=O)C4CC4)cc3)n2)n[nH]1 [tozasertib]
In short: as §1

doramapimod = compound: Cc1ccc(-n2nc(C(C)(C)C)cc2NC(=O)Nc2ccc(OCCN3CCOCC3)c3ccccc23)cc1 [doramapimod]
In short: as §1

bafetinib = compound: Cc1ccc(NC(=O)c2ccc(CN3CC[C@H](N(C)C)C3)c(C(F)(F)F)c2)cc1Nc1nccc(-c2cncnc2)n1 [bafetinib]
In short: as §1

[6] = compound: Cc1cccc(CC(=O)N2CCc3c2ccc(-c2cn(C)c4ncnc(N)c24)c3F)n1
In short: as §1

Measured: log2 fold change

ENO1 isoform 2 (UniProt P06733)
active: [5] -0.285
inactive: alvocidib -0.174 | Tubastatin A 0.085 | [1] -0.13 | defactinib -0.001 | [2] 0.009 | encorafenib 0.033 | [3] -0.033 | alisertib 0.022 | [4] -0.004 | gefitinib -0.015 | lapatinib 0.005 | pictilisib -0.012 | crizotinib -0.019 | duvelisib 0.049 | gandotinib 0.153 | tozasertib 0.026 | doramapimod -0.019 | bafetinib 0.07 | [6] 0.222

EEF1A1P5 (UniProt Q5VTE0)
inactive: alvocidib -0.022 | Tubastatin A -0.065 | [1] -0.021 | defactinib -0.015 | [2] -0.218 | encorafenib -0.027 | [3] 0.127 | alisertib 0.023 | [4] 0.009 | gefitinib 0 | lapatinib -0.006 | pictilisib 0.027 | crizotinib -0.026 | [5] -0.114 | duvelisib -0.098 | gandotinib 0.044 | tozasertib -0.001 | doramapimod 0.011 | bafetinib -0.017 | [6] 0.117

EXOC5 (UniProt O00471)
Sequence of UniProt O00471 (O00471 whole entry, looked up): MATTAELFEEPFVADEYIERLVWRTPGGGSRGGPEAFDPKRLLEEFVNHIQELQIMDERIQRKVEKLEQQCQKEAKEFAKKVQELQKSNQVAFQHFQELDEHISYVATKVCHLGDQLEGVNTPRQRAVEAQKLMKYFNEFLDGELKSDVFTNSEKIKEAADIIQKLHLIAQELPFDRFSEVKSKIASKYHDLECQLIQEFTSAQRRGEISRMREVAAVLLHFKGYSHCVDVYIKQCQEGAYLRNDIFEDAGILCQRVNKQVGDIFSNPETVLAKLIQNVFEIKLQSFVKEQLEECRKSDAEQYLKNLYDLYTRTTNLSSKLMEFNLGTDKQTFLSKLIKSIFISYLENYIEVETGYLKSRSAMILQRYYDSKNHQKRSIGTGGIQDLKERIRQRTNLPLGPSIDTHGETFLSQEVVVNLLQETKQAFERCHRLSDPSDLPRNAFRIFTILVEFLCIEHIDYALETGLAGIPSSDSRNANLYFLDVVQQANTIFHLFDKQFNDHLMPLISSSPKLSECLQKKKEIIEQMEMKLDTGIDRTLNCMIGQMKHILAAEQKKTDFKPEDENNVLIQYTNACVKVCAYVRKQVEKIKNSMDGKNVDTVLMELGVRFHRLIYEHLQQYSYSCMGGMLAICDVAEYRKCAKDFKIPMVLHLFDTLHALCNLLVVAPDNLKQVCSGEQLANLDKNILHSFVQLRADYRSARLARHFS
inactive: alvocidib 0.004 | Tubastatin A -0.064 | [1] -0.011 | defactinib 0.007 | [2] -0.07 | encorafenib 0.029 | [3] -0.102 | alisertib 0.029 | [4] -0.025 | gefitinib 0.002 | lapatinib -0.012 | pictilisib 0.017 | crizotinib -0.067 | [5] 0.055 | duvelisib -0.027 | gandotinib -0.202 | tozasertib 0.025 | doramapimod 0.027 | bafetinib -0.033 | [6] 0.003

GART (UniProt P22102)
inactive: alvocidib 0.021 | Tubastatin A -0.073 | [1] 0.002 | defactinib -0.024 | [2] 0.021 | encorafenib -0.027 | [3] 0.08 | alisertib 0.008 | [4] -0.004 | gefitinib -0.017 | lapatinib -0.008 | pictilisib -0.024 | crizotinib -0.017 | [5] 0.062 | duvelisib -0.014 | gandotinib -0.052 | tozasertib -0.004 | doramapimod 0 | bafetinib -0.001 | [6] -0.026

EIF2AK2 (UniProt P19525)
inactive: alvocidib 0.004 | Tubastatin A -0.099 | [1] 0.091 | defactinib 0.049 | [2] 0.083 | encorafenib 0.087 | [3] 0.153 | alisertib 0.003 | [4] 0.029 | gefitinib -0.055 | lapatinib -0.003 | pictilisib 0.03 | crizotinib 0.12 | [5] -0.061 | duvelisib -0.036 | gandotinib -0.022 | tozasertib -0.009 | doramapimod 0.011 | bafetinib -0.036 | [6] 0.022

GEMIN4 (UniProt P57678)
Sequence of UniProt P57678 (P57678 whole entry, looked up): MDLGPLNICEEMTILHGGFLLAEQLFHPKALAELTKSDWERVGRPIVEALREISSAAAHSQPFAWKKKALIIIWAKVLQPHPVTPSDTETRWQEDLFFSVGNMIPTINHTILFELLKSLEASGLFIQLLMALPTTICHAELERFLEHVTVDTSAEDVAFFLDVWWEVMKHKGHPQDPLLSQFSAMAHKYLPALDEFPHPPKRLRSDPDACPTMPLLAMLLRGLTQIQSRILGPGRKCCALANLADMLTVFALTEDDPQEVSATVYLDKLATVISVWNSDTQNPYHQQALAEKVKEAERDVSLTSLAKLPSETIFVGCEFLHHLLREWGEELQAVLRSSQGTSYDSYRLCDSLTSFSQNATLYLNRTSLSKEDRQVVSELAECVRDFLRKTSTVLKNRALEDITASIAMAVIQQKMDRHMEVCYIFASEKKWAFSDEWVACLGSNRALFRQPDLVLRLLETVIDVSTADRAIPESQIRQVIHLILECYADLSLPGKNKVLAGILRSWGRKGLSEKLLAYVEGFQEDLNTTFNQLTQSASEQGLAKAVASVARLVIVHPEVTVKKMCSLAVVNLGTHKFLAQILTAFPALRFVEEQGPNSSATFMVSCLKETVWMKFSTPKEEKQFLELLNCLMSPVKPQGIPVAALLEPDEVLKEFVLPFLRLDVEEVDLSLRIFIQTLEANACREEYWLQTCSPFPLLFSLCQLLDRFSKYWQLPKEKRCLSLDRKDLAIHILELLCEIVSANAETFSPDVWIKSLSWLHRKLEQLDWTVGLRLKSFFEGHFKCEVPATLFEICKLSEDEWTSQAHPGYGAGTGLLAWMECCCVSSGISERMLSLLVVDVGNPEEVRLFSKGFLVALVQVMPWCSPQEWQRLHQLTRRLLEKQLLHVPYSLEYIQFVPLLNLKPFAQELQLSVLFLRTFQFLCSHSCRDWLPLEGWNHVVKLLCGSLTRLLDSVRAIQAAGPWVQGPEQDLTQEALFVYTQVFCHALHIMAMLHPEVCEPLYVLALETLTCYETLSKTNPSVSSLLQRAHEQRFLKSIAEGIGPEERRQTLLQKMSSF
inactive: alvocidib 0.017 | Tubastatin A -0.196 | [1] 0.078 | defactinib -0.014 | [2] -0.072 | encorafenib 0.022 | [3] 0.013 | alisertib -0.006 | [4] -0.005 | gefitinib 0.016 | lapatinib -0.031 | pictilisib -0.012 | crizotinib -0.065 | [5] -0.013 | duvelisib 0.004 | gandotinib -0.188 | tozasertib -0.009 | doramapimod 0.032 | bafetinib -0.038 | [6] 0.039

EPB41 (UniProt P11171)
Sequence of UniProt P11171 (P11171 whole entry, looked up): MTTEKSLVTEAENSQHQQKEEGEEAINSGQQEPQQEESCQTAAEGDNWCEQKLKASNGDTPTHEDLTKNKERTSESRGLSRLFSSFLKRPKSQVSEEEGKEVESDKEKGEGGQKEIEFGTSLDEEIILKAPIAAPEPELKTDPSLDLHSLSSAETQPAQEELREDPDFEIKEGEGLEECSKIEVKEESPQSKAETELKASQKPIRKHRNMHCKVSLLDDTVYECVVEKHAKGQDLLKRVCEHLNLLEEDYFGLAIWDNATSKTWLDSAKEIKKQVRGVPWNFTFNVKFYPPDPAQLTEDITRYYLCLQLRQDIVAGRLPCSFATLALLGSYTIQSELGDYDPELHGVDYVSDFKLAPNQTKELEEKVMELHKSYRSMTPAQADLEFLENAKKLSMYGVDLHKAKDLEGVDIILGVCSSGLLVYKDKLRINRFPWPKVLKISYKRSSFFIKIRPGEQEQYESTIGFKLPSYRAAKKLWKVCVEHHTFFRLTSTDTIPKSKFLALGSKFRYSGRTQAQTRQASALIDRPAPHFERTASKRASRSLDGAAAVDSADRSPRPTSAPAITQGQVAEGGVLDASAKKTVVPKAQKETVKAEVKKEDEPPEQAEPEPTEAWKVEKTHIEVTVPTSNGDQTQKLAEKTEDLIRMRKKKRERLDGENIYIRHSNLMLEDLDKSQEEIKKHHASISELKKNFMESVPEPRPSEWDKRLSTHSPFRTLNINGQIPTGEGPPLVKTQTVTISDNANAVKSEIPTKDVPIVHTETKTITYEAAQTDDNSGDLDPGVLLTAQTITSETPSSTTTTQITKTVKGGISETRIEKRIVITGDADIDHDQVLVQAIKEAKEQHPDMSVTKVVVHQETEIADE
inactive: alvocidib 0.044 | Tubastatin A -0.02 | [1] 0.011 | defactinib 0.015 | [2] -0.067 | encorafenib 0.01 | [3] -0.001 | alisertib 0.02 | [4] -0.036 | gefitinib 0.007 | lapatinib -0.009 | pictilisib -0.015 | crizotinib -0.007 | [5] 0.04 | duvelisib -0.016 | gandotinib -0.105 | tozasertib 0.035 | doramapimod 0.01 | bafetinib -0.013 | [6] -0.088

EIF1 (UniProt P41567)
inactive: alvocidib -0.033 | Tubastatin A 0.084 | [1] -0.039 | defactinib -0.013 | [2] -0.02 | encorafenib -0.017 | [3] -0.032 | alisertib -0.006 | [4] 0.005 | lapatinib 0.053 | pictilisib 0.016 | crizotinib 0.002 | [5] -0.051 | duvelisib 0.044 | gandotinib 0.068 | tozasertib -0.008 | doramapimod -0.092 | bafetinib 0.052 | [6] 0.021
active: gefitinib -0.247

FUBP3 (UniProt Q96I24)
Sequence of UniProt Q96I24 (Q96I24 whole entry, looked up): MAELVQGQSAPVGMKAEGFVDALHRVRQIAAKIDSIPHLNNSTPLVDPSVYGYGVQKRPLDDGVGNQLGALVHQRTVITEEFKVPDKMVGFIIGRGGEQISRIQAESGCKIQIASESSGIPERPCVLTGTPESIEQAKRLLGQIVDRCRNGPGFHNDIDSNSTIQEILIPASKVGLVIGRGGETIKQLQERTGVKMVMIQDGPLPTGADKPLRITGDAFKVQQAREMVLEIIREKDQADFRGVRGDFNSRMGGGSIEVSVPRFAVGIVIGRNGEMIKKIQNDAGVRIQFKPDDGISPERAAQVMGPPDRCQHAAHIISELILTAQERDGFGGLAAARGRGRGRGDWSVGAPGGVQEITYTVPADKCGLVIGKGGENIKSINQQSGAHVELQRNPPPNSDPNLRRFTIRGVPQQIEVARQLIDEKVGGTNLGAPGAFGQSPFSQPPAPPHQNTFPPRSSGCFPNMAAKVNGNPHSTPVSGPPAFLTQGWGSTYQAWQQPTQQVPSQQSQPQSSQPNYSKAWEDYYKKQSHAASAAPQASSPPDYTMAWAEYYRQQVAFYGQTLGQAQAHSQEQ
inactive: alvocidib 0.008 | Tubastatin A -0.101 | [1] -0.033 | defactinib 0.005 | [2] -0.05 | encorafenib 0.065 | [3] -0.146 | alisertib 0.048 | [4] 0.001 | gefitinib -0.033 | lapatinib 0.02 | pictilisib -0.109 | crizotinib 0.005 | [5] 0.036 | duvelisib -0.022 | gandotinib 0.019 | tozasertib 0.033 | doramapimod -0.034 | bafetinib -0.055 | [6] -0.05

GATAD2A isoform 3 (UniProt Q86YP4)
inactive: alvocidib -0.028 | Tubastatin A -0.045 | [1] 0.015 | defactinib 0 | [2] 0.025 | encorafenib 0.005 | [3] 0.072 | alisertib 0.006 | [4] 0.01 | gefitinib -0.023 | lapatinib -0.012 | pictilisib -0.031 | crizotinib -0.011 | [5] -0.031 | duvelisib -0.037 | gandotinib 0.016 | tozasertib -0.009 | doramapimod 0.026 | bafetinib 0.001 | [6] 0.061

EMC7 (UniProt Q9NPA0)
active: [5] -0.353
inactive: alvocidib -0.146 | Tubastatin A 0.039 | [1] -0.037 | defactinib 0.02 | [2] -0.008 | encorafenib 0.026 | [3] -0.058 | alisertib 0.001 | [4] 0.017 | gefitinib -0.043 | lapatinib -0.03 | pictilisib 0.024 | crizotinib 0.012 | duvelisib -0.041 | gandotinib 0.077 | tozasertib 0.02 | doramapimod 0.011 | bafetinib -0.031 | [6] 0.174

EXOC6 (UniProt Q8TAG9)
Sequence of UniProt Q8TAG9 (Q8TAG9 whole entry, looked up): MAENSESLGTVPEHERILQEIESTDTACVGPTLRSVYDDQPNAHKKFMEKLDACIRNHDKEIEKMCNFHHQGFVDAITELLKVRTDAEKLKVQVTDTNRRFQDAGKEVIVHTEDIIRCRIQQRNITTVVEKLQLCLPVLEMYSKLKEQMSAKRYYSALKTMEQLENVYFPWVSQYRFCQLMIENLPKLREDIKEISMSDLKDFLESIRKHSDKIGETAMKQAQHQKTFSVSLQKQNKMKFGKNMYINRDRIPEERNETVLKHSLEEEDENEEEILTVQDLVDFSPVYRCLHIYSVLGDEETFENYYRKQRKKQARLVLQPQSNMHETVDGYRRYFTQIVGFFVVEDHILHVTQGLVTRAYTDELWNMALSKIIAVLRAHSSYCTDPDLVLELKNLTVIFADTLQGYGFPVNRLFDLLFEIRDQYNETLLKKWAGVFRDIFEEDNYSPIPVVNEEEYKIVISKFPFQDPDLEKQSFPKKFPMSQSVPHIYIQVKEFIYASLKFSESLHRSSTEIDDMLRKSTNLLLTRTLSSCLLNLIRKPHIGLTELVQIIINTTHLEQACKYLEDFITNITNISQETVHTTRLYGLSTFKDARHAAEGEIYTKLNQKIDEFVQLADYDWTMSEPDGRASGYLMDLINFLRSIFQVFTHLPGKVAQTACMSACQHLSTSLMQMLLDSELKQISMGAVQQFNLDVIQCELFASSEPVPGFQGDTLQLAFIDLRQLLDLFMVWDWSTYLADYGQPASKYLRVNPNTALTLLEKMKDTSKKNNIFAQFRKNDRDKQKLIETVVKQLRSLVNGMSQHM
inactive: alvocidib -0.014 | Tubastatin A -0.092 | [1] 0.013 | defactinib 0.008 | [2] -0.017 | encorafenib 0.015 | [3] 0.039 | alisertib 0.007 | [4] 0.016 | gefitinib 0.003 | lapatinib -0.017 | pictilisib -0.04 | crizotinib -0.121 | [5] -0.013 | duvelisib 0 | gandotinib -0.166 | tozasertib 0.029 | doramapimod 0.004 | bafetinib -0.059 | [6] 0.033

GALK1 isoform 2 (UniProt P51570)
Sequence of UniProt P51570 (P51570 whole entry, looked up): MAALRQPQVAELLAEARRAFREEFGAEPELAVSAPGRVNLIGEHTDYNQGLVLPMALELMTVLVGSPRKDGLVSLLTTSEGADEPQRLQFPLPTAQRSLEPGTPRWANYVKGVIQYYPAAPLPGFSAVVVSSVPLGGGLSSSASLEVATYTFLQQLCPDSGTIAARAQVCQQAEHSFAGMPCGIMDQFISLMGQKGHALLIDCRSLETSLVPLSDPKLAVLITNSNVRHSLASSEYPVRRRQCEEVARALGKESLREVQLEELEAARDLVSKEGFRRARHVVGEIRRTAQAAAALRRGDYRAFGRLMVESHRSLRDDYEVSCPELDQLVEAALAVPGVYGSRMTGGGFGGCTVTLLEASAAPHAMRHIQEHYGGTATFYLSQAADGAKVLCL
inactive: alvocidib 0.035 | Tubastatin A -0.132 | [1] -0.005 | defactinib -0.002 | [2] 0 | encorafenib 0.02 | [3] -0.171 | alisertib 0.054 | [4] -0.016 | gefitinib 0.034 | lapatinib -0.002 | pictilisib -0.02 | crizotinib -0.015 | [5] 0.092 | duvelisib -0.028 | gandotinib -0.098 | tozasertib 0.03 | doramapimod 0.039 | bafetinib -0.007 | [6] -0.013

FOXK1 (UniProt P85037)
inactive: alvocidib -0.037 | Tubastatin A -0.116 | [1] 0.025 | defactinib 0.003 | [2] 0.059 | encorafenib 0.009 | [3] 0.09 | alisertib 0.016 | [4] 0.014 | gefitinib 0.003 | lapatinib 0.006 | pictilisib -0.036 | crizotinib 0.025 | [5] -0.024 | duvelisib -0.043 | gandotinib 0.002 | tozasertib 0.009 | doramapimod 0.035 | bafetinib 0.029 | [6] 0.034

EPB41, A0A2R8Y6D0
inactive: alvocidib -0.015 | Tubastatin A -0.033 | [1] 0.114 | defactinib 0.098 | [2] -0.178 | encorafenib 0.029 | [3] 0.052 | alisertib 0.165 | [4] -0.014 | gefitinib 0.407 | lapatinib 0.008 | pictilisib -0.14 | crizotinib -0.085 | [5] -0.037 | duvelisib -0.086 | gandotinib 0.031 | tozasertib 0.068 | doramapimod -0.051 | bafetinib -0.031 | [6] -0.003

FXR2 (UniProt P51116)
Sequence of UniProt P51116 (P51116 whole entry, looked up): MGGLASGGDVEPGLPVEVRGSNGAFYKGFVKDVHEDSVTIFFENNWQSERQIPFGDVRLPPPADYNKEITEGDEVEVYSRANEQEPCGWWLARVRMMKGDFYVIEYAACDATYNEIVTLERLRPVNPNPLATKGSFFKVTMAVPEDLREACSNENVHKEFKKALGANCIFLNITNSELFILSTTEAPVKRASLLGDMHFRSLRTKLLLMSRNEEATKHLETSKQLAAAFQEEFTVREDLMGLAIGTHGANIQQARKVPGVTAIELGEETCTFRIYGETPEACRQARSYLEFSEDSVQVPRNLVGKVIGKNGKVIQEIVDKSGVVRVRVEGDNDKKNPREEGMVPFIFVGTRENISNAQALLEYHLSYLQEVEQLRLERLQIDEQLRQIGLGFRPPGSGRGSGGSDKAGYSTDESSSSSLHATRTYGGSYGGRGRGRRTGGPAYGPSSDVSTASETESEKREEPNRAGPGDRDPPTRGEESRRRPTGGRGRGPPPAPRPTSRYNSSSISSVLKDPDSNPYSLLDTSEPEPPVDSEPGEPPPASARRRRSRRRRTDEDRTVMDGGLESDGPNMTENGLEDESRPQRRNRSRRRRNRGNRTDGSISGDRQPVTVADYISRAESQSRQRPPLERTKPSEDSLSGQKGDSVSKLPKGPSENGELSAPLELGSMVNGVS
inactive: alvocidib 0 | Tubastatin A -0.159 | [1] -0.083 | defactinib -0.117 | [2] -0.018 | encorafenib 0.06 | [3] 0.064 | alisertib 0.017 | [4] 0.013 | gefitinib 0.012 | lapatinib -0.002 | pictilisib -0.055 | crizotinib -0.017 | [5] -0.022 | duvelisib -0.016 | gandotinib -0.074 | tozasertib 0.009 | doramapimod 0.037 | bafetinib 0.002 | [6] 0.027
